Data on four compounds can be found in PubChem BioAssay (EPA / NIEHS).

Structures are written as SMILES. The source made the active and inactive calls. How the source made its calls, unless noted: active means hit-call score of the fitted dose curve at least 0.9, where 1 is the maximum; inactive means score below 0.9.

Read-out in test [1]: Protein phosphatase 2A (PPP2R4), PTPA (gene 5524)
In words: LTEA_HepaRG_PPP2R4: Life Technologies and Expression Analysis (LTEA) Assay for Protein phosphatase 2A (PPP2R4) using HepaRG (AID 2283522). To be noted: mRNA level, 48 h; actives raise or lower the signal. The method in brief:
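HepaRG, 48 h exposure, 8-pt half-log series from 100 uM, 0.5% DMSO vehicle, duplicates. Readout: PPP2R4 mRNA, Fluidigm qRT-PCR, housekeeping-normalized. Bidirectional curve fit vs DMSO baseline.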

Read-out in test [2]: Phosphatase and tensin (PTEN), PTEN (gene 5728)
Kind of test: LTEA_HepaRG_PTEN: Life Technologies and Expression Analysis (LTEA) Assay for Phosphatase and tensin (PTEN) using HepaRG (AID 2283523). The following applies: mRNA level, 48 h; actives raise or lower the signal. The method in brief:
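Expression of PTEN is quantified in the human liver line HepaRG following two days of dosing (top concentration 100 uM, half-log dilutions, 0.5% DMSO). Values derive from bidirectional curve fitting relative to DMSO controls.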

Read-out in test [3]: solute carrier (SLC22A1), SLC22A1 (gene 6580)
In words: LTEA_HepaRG_SLC22A1: Life Technologies and Expression Analysis (LTEA) Assay for solute carrier (SLC22A1) using HepaRG (AID 2283524).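 On AC50: differentiated human HepaRG liver cells in serum-free induction medium.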 The following applies: mRNA level, 48 h; actives raise or lower the signal. The gist of the method: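 Transcript induction or suppression of SLC22A1 in human HepaRG cultures is scored after 48 h chemical treatment, with DMSO (0.5%) as baseline for bidirectional fitting. Concentrations span eight half-log points topping at 100 uM.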

Read-out in test [4]: Pyruvate Dehydrogenase Kinase 4 (PDK4), PDK4 (gene 5166)
Kind of test: LTEA_HepaRG_PDK4: Life Technologies and Expression Analysis (LTEA) Assay for Pyruvate Dehydrogenase Kinase 4 (PDK4) using HepaRG (AID 2283525). The following applies: mRNA level, 48 h; actives raise or lower the signal. The gist of the method:
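Eight-point, half-log concentration series (max 100 uM, 0.5% DMSO) applied to differentiated HepaRG cells for 48 h in duplicate. Endpoint: PDK4 mRNA induction or repression by qRT-PCR against DMSO baseline.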

Read-out in test [5]: NAD(P)H dehydrogenase [quinone] 1 (NQO1), NQO1 (gene 1728)
Kind of test: LTEA_HepaRG_NQO1: Life Technologies and Expression Analysis (LTEA) Assay for NAD(P)H dehydrogenase [quinone] 1 (NQO1) using HepaRG (AID 2283526). The following applies: mRNA level, 48 h; actives raise or lower the signal. The gist of the method: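 qRT-PCR read-out (Fluidigm TaqMan), normalized to three housekeeping genes, after 48 h chemical exposure of HepaRG cells. Concentrations: eight points, top 100 uM, half-log steps, 0.5% DMSO vehicle. Gain or loss of signal fitted relative to DMSO.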

Read-out in test [6]: Nuclear factor erythroid 2-related factor 2 (Homo sapiens) (UniProt Q16236)
In words: LTEA_HepaRG_NFE2L2: Life Technologies and Expression Analysis (LTEA) Assay for Nuclear factor erythroid 2-related factor 2 (NFE2L2) Transcription Factor using HepaRG (AID 2283527). The following applies: mRNA level, 48 h; actives raise or lower the signal. The gist of the method: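 Human liver HepaRG line treated in duplicate for 48 h with an eight-point series topping at 100 uM. Gene expression of NFE2L2 by qRT-PCR, bidirectionally fitted against the vehicle control.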

Read-out in test [7]: succinate dehydrogenase complex iron sulfur subunit B (SDHB), SDHB (gene 6390)
Kind of test: LTEA_HepaRG_SDHB: Life Technologies and Expression Analysis (LTEA) Assay for succinate dehydrogenase complex iron sulfur subunit B (SDHB) using HepaRG (AID 2283528). To be noted: mRNA level, 48 h; actives raise or lower the signal. The gist of the method: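 HepaRG, 48 h exposure, 8-pt half-log series from 100 uM in 0.5% DMSO, duplicates. Readout: SDHB mRNA by Fluidigm qRT-PCR vs housekeeping genes; bidirectional fit relative to DMSO.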

Read-out in test [8]: Signal transducer and activator of transcription 3 (Homo sapiens) (UniProt P40763)
In words: LTEA_HepaRG_STAT3: Life Technologies and Expression Analysis (LTEA) Assay for Signal transducer and activator of transcription (STAT3) using HepaRG (AID 2283529). To be noted: mRNA level, 48 h; actives raise or lower the signal. The method in brief:
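In this transcriptional endpoint, HepaRG cultures receive test chemicals at up to 100 uM for 48 h, tested in duplicate. STAT3 mRNA is normalized to ACTB, GAPDH and POLR2A.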

Read-out in test [9]: solute carrier (SLCO1B1), SLCO1B1 (gene 10599)
In words: LTEA_HepaRG_SLCO1B1: Life Technologies and Expression Analysis (LTEA) Assay for solute carrier (SLCO1B1) using HepaRG (AID 2283530). The following applies: mRNA level, 48 h; actives raise or lower the signal. The gist of the method:
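SLCO1B1 transcript levels were quantified by TaqMan qRT-PCR using three housekeeping genes for normalization. This followed 48 h chemical exposure (100 uM top, half-log, 8 points, 0.5% DMSO) of HepaRG liver cells, with gain or loss fitted relative to DMSO.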

Read-out in test [10]: sulfotransferase 2A1 (SULT2A1), SULT2A1 (gene 6822)
In words: LTEA_HepaRG_SULT2A1: Life Technologies and Expression Analysis (LTEA) Assay for sulfotransferase 2A1 (SULT2A1) using HepaRG (AID 2283531). To be noted: mRNA level, 48 h; actives raise or lower the signal. The method in brief:
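Expression change of SULT2A1, by qRT-PCR with three housekeeping-gene normalization, was scored bidirectionally versus DMSO. Cells: differentiated HepaRG, dosed in duplicate for 48 h across 8 points, highest 100 µM, half-log dilution, 0.5% DMSO.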

Read-out in test [11]: Transforming Growth Factor (TGFA), TGFA (gene 7039)
Kind of test: LTEA_HepaRG_TGFA: Life Technologies and Expression Analysis (LTEA) Assay for Transforming Growth Factor (TGFA) using HepaRG (AID 2283532). The following applies: mRNA level, 48 h; actives raise or lower the signal. The method in brief:
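Gene expression of TGFA was quantified by qRT-PCR after human HepaRG cells were treated for 48 h with test chemicals (eight concentrations, highest 100 uM, 0.5% DMSO). Activity in either direction was fitted relative to DMSO.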

Read-out in test [12]: Transforming Growth Factor (TGFB1), TGFB1 (gene 7040)
In words: LTEA_HepaRG_TGFB1: Life Technologies and Expression Analysis (LTEA) Assay for Transforming Growth Factor (TGFB1) Transporter using HepaRG (AID 2283533). To be noted: mRNA level, 48 h; actives raise or lower the signal. The method in brief: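 TGFB1 transcript measured by qRT-PCR with normalisation to three housekeeping genes (ACTB, GAPDH, POLR2A); human HepaRG line treated in duplicate for 48 hr with an 8-point series topping at 100 uM, 0.5% DMSO vehicle, bidirectionally fitted.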

Read-out in the next test: TIMP1, TIMP1 (gene 7076)
In words: LTEA_HepaRG_TIMP1: Life Technologies and Expression Analysis (LTEA) Assay for TIMP1 using HepaRG (AID 2283534). The following applies: mRNA level, 48 h; actives raise or lower the signal. The gist of the method:
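Bidirectional change in TIMP1 transcript versus 0.5% DMSO, measured by TaqMan qRT-PCR with three housekeeping genes for normalization. HepaRG human liver cells dosed 48 h in duplicate, top concentration 100 uM with half-log dilutions.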

Read-out in test [13]: Tumor necrosis factor receptor 1 (TNFRSF1A), TNFRSF1A (gene 7132)
Kind of test: LTEA_HepaRG_TNFRSF1A: Life Technologies and Expression Analysis (LTEA) Assay for Tumor necrosis factor receptor 1 (TNFRSF1A) using HepaRG (AID 2283535). The following applies: mRNA level, 48 h; actives raise or lower the signal. The gist of the method: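 mRNA measured by qRT-PCR (TaqMan, Fluidigm arrays) against ACTB/GAPDH/POLR2A housekeepers after 48 h chemical exposure of HepaRG cells. Top concentration 100 uM, half-log 8-point series, duplicates; vehicle 0.5% DMSO, both fit directions.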

Read-out in test [14]: Thyroid Hormone Responsive (THRSP), THRSP (gene 7069)
Kind of test: LTEA_HepaRG_THRSP: Life Technologies and Expression Analysis (LTEA) Assay for Thyroid Hormone Responsive (THRSP) using HepaRG (AID 2283536). To be noted: mRNA level, 48 h; actives raise or lower the signal. The method in brief: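 Cell model: human HepaRG, approx. 100,000 cells/well, 0.5% DMSO vehicle. Exposure lasts 48 h; phenobarbital 1 mM serves as induction positive control. Gene expression is measured by qRT-PCR against three endogenous control genes.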

Read-out in test [15]: UDP glucuronosyltransferase (UGT1A1), UGT1A1 (gene 54658)
In words: LTEA_HepaRG_UGT1A1: Life Technologies and Expression Analysis (LTEA) Assay for UDP glucuronosyltransferase (UGT1A1) using HepaRG (AID 2283538). To be noted: mRNA level, 48 h; actives raise or lower the signal. The gist of the method:
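HepaRG, 48 h chemical exposure (top 100 uM, half-log 8-pt, 0.5% DMSO vehicle), duplicate wells; qRT-PCR (TaqMan, Fluidigm array) for UGT1A1 mRNA, housekeeping-normalized; bidirectional curve fit vs DMSO baseline.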

Read-out in test [16]: UDP glucuronosyltransferase (UGT1A6), UGT1A6 (gene 54578)
In words: LTEA_HepaRG_UGT1A6: Life Technologies and Expression Analysis (LTEA) Assay for UDP glucuronosyltransferase (UGT1A6) using HepaRG (AID 2283539). To be noted: mRNA level, 48 h; actives raise or lower the signal. The method in brief:
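Expression was quantified by TaqMan qRT-PCR on Fluidigm arrays with ACTB/GAPDH/POLR2A normalization and bidirectional fitting against 0.5% DMSO. HepaRG cells (~100,000/well) were treated in duplicate for 48 h at eight half-log concentrations up to 100 uM in serum-free induction medium.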

Read-out in test [17]: X-box binding protein 1 (XBP1), XBP1 (gene 7494)
In words: LTEA_HepaRG_XBP1: Life Technologies and Expression Analysis (LTEA) Assay for X-box binding protein 1 (XBP1) using HepaRG (AID 2283540). The following applies: mRNA level, 48 h; actives raise or lower the signal. The gist of the method:
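XBP1 transcript by qRT-PCR (housekeeping-normalized: ACTB, GAPDH, POLR2A) after 48 h chemical treatment of HepaRG cells, 8-point half-log series topping at 100 uM, vehicle 0.5% DMSO. Gain and loss of signal fitted relative to DMSO.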

A short description of test [18]: LTEA_HepaRG_LDH_cytotoxicity: Cytotoxicity Assessment in the Life Technologies and Expression Analysis (LTEA) Assay (AID 2283563; active means hit-call score of the fitted dose curve at least 0.9, where 1 is the maximum;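 on AC50: LDH activity released into spent culture medium as a marker of cell death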). The gist of the method:
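LDH release into culture medium read after 48 h chemical treatment of HepaRG cells. Duplicate wells, eight-point half-log series topping at 100 uM, 0.5% DMSO vehicle and baseline.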

Read-out in test [19]: Cellular tumor antigen p53 (Homo sapiens) (UniProt P04637)
Kind of test: LTEA_HepaRG_TP53: Life Technologies and Expression Analysis (LTEA) Assay for Tumor Protein P53 (TP53) using HepaRG (AID 2283537). To be noted: mRNA level, 48 h; actives raise or lower the signal. The method in brief: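 HepaRG, 48 h exposure, top 100 uM, half-log 8-point, 0.5% DMSO vehicle, duplicates. Read: TP53 mRNA by TaqMan qRT-PCR, normalised to ACTB/GAPDH/POLR2A; bidirectional fit vs DMSO.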

Sequence of Nuclear factor erythroid 2-related factor 2 (Homo sapiens) (Q16236 whole entry, looked up): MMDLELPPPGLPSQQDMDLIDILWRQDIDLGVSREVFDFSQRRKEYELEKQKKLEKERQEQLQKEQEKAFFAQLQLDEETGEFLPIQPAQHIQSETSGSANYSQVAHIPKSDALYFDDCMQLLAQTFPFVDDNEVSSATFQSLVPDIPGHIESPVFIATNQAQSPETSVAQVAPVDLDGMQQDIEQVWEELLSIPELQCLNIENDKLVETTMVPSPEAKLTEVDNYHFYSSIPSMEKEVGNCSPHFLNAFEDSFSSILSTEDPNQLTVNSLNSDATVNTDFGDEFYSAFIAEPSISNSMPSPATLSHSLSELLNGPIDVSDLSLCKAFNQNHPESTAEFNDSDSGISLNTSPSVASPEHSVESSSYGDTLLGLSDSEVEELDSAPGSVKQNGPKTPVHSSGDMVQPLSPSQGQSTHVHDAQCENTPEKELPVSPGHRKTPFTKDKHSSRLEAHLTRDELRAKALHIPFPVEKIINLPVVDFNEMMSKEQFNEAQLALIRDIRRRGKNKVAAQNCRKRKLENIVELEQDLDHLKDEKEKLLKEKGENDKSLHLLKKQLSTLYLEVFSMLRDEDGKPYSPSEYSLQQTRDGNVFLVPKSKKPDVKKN
Sequence of Signal transducer and activator of transcription 3 (Homo sapiens) (P40763 whole entry, looked up): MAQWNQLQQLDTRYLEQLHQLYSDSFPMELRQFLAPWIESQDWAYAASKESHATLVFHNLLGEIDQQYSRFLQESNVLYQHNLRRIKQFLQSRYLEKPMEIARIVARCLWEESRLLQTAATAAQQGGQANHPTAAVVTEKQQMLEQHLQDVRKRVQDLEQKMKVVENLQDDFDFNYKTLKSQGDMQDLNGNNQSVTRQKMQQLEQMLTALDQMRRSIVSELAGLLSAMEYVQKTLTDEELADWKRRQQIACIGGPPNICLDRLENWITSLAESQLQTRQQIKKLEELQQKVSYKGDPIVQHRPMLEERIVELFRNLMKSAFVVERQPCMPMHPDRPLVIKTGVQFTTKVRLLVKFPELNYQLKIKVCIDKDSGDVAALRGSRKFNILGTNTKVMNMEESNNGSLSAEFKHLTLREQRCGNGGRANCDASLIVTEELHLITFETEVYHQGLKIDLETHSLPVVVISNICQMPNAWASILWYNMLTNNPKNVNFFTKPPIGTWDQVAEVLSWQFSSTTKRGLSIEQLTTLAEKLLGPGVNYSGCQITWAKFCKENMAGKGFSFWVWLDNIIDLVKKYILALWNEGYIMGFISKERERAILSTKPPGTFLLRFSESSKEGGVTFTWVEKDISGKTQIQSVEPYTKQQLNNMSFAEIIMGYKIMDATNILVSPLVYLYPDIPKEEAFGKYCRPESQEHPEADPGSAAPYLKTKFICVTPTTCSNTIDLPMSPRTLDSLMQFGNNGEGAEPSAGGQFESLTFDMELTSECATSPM
Sequence of Cellular tumor antigen p53 (Homo sapiens) (P04637 whole entry, looked up): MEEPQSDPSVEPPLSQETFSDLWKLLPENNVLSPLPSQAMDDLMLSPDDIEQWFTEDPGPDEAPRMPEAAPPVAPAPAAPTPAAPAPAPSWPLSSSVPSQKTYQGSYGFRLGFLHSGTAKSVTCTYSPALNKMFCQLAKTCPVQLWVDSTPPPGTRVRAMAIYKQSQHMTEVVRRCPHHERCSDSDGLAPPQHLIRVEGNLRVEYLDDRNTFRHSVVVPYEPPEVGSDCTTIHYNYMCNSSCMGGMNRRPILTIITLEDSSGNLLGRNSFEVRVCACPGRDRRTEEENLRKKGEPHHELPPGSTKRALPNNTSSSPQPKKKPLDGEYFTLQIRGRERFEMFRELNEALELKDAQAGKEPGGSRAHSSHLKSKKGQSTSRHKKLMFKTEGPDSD

Turning to `O=[N+]([O-])c1cc(C(F)(F)F)c(Cl)c([N+](=O)[O-])c1Nc1ncc(C(F)(F)F)cc1Cl`, the AC50 (commonly the midpoint of the concentration-response curve, whichever way the signal moves) is 65.2 µM (active) in test [1]; 59.8 µM (active) in test [2]; 17.8 µM (active) in test [3]; 34 µM (active) in test [4]; 23.4 µM (active) in [9]; 50 µM (active) in test [10]. Moreover, the concentration at half-maximal activity (AC50) in [12] was 79.7 µM (active); in [14], 23.9 µM (active); in test [15], 79.5 µM (active); in test [16], 73.6 µM (active); in [18], 48.4 µM (active). The outcome in test [5] was “inactive”; in test [6], “inactive”; in test [7], “inactive”; in [8], “inactive”; in [11] it was “inactive”; with TIMP1, TIMP1 (gene 7076) it was “inactive”. For the same compound, the result in test [13] and in [17] was inactive.
As for `N#CSCSC#N`, the result in test [1], in test [2], in test [4], in test [5], in test [6] and in test [7] was inactive. Further, the outcome is “inactive” in [8]; “inactive” in test [9]; “inactive” in test [10]; “inactive” in [11]; “inactive” in test [12]; “inactive” in the test with TIMP1, TIMP1 (gene 7076). Also, the outcome in test [13], in [15], in test [16] and in [17] was inactive. Moreover, the AC50 in test [3] was 74.2 µM (active); in [14], 50 µM (active); in test [18], 75.7 µM (active).
With `C#CCC1=C(C)C(OC(=O)C2C(C=C(C)C)C2(C)C)CC1=O` (stereo not given), the outcome in test [1], in [2], in [5], in test [6], in test [8] and in [9] was inactive. The outcome was “inactive” in test [10]; “inactive” in test [11]; “inactive” in [12]; “inactive” in the test with TIMP1, TIMP1 (gene 7076); “inactive” in [13]; “inactive” in [15]. Also, the call in test [16], in test [17] and in [18] was inactive. Also, the AC50 is 74.1 µM (active) in test [3], 9.87 µM (active) in test [4], 9.87 µM (active) in test [7] and 88.9 µM (active) in test [14].
On to `CCOP(=S)(OCC)SCCSCC`, for which the compound was called inactive in [1], in test [2], in test [3], in test [4], in test [5] and in [6]. Also, the outcome in test [7] is “inactive”; in [9], “inactive”; in [10] it was “inactive”; in test [11] it was “inactive”; in test [12], “inactive”; with TIMP1, TIMP1 (gene 7076) it was “inactive”. Further, the outcome in test [13], in test [14], in [19], in test [15], in test [16] and in test [17] was inactive.
